PubChem BioAssay AID1159580 (chemical genetic matrix, 2015)
“And” between values parts separate entries of the source, which are not always exact repeats. Identical values can stand only once. About 2,000 (36%) of roughly 5,500 compounds were called active. Inconclusive results (about 18%) are left out. Cut-off read from the data, not from the text of the source: active = normalized growth mostly below about 0.91 (no sharp cut-off); inconclusive = no clear call, values can overlap the other calls; inactive = mostly above about 0.92. The list shows a part of the results.

Assay: chemical genetic growth profiling, strain panel (AID 1159580);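 note: tested at 20 µM; growth read once vehicle control cultures reached saturation at 30 °C; 1 = growth at the plate median or of vehicle wells; lower values mean less growth of the strain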
Settings: S. cerevisiae deletion strains, growth OD
[1] = locus YAL040C, strain CLN3, stronger effect = lower value
[2] = locus YCL061C, strain MRC1 (second series), stronger effect = lower value
[3] = locus YER002W, strain NOP16, stronger effect = lower value
[4] = locus YJR075W, strain HOC1, stronger effect = lower value
[5] = locus YMR263W, strain SAP30, stronger effect = lower value
[6] = locus YNL153C, strain GIM3, stronger effect = lower value
[7] = locus YNL175C, strain NOP13, stronger effect = lower value
[8] = locus YNL197C, strain WHI3, stronger effect = lower value
[9] = locus YNL224C, strain SQS1, stronger effect = lower value
[10] = locus YOR083W, strain WHI5 (second series), stronger effect = lower value
[11] = locus YPL241C, strain CIN2, stronger effect = lower value

Measured: normalized growth

N[C@@H](CC(=O)O)C(=O)O
inactive: locus YAL013W, strain DEP1, stronger effect = lower value 1.01 | [1] 1.09 | [2] 1.01 | [3] 1.01 | [4] 1.01 | [5] 1 | [6] 1.02 | [7] 1 | [8] 1 | [9] 0.996 | [10] 0.955 | [11] 1.01

O=c1[nH]cnc2[nH]ncc12
inactive: locus YAL021C, strain ccr4, stronger effect = lower value 1.01 | locus YAL026C, strain drs2, stronger effect = lower value 1 | locus YAL030W, strain snc1, stronger effect = lower value 0.985 | [1] 1.01 | locus YBL061C, strain skt5, stronger effect = lower value 1 | locus YBR009C, strain hhf1, stronger effect = lower value 1 | locus YBR021W, strain FUR4, stronger effect = lower value 1.01 | locus YBR023C, strain chs3, stronger effect = lower value 1 | locus YBR171W, strain sec66, stronger effect = lower value 1.01 | locus YBR229C, strain ROT2, stronger effect = lower value 1.01 | locus YBR231C, strain swc5, stronger effect = lower value 1.02 | locus YBR279W, strain paf1, stronger effect = lower value 1 | locus YCL011C, strain gbp2, stronger effect = lower value 1.01 | locus YCL016C, strain dcc1, stronger effect = lower value 1.01 | locus YCL029C, strain bik1, stronger effect = lower value 1.02 | [2] 0.996 | locus YCL069W, strain vba3, stronger effect = lower value 1.01 | locus YCR088W, strain abp1, stronger effect = lower value 0.993 | locus YDL005C, strain med2, stronger effect = lower value 0.998 | locus YDL035C, strain GPR1, stronger effect = lower value 0.997 | locus YDL040C, strain nat1, stronger effect = lower value 0.988 | locus YDL074C, strain BRE1, stronger effect = lower value 0.996 | locus YDL101C, strain DUN1, stronger effect = lower value 1.01 | locus YDL134C, strain PPH21, stronger effect = lower value 0.993 | locus YDL185W, strain tfp1, stronger effect = lower value 1.02 | locus YDL192W, strain arf1, stronger effect = lower value 1.01 | locus YDR001C, strain nth1, stronger effect = lower value 0.992 | locus YDR069C, strain doa4, stronger effect = lower value 1.04 | locus YDR101C, strain arx1, stronger effect = lower value 1 | locus YDR137W, strain rgp1, stronger effect = lower value 0.993 | locus YDR159W, strain sac3, stronger effect = lower value 1.02 | locus YDR162C, strain NBP2, stronger effect = lower value 1.01 | locus YDR195W, strain ref2 0.958 | locus YDR297W, strain sur2, stronger effect = lower value 1 | locus YDR318W, strain mcm21, stronger effect = lower value 1.01 | locus YDR334W, strain swr1, stronger effect = lower value 1.03 | locus YDR335W, strain msn5, stronger effect = lower value 1.01 | locus YDR388W, stronger effect = lower value 1.02 | locus YDR392W, strain spt3, stronger effect = lower value 0.966 | locus YDR502C, strain sam2, stronger effect = lower value 1.01 | locus YEL003W, strain gim4, stronger effect = lower value 1.01 | locus YEL037C, strain rad23, stronger effect = lower value 1.01 | locus YEL061C, strain CIN8 (second series), stronger effect = lower value 1.02 | locus YEL061C, strain CIN8, stronger effect = lower value 1 | [3] 1 | locus YER015W, strain faa2, stronger effect = lower value 1.01 | locus YER016W, strain bim1, stronger effect = lower value 0.97 | locus YER110C, stronger effect = lower value 1.03 | locus YER111C, strain swi4, stronger effect = lower value 1 | locus YER155C, strain BEM2 (second series), stronger effect = lower value 1.01 | locus YER155C, strain BEM2, stronger effect = lower value 1.01 | locus YER167W, strain BCK2, stronger effect = lower value 0.999 | locus YFR010W, strain ubp6, stronger effect = lower value 1.01 | locus YGL078C, strain dbp3, stronger effect = lower value 1.01 | locus YGL086W, strain mad1, stronger effect = lower value 1 | locus YGL167C, strain pmr1, stronger effect = lower value 1.01 | locus YGL173C, strain kem1, stronger effect = lower value 0.998 | locus YGL227W, strain vid30, stronger effect = lower value 1.01 | locus YGL240W, strain doc1, stronger effect = lower value 1.04 | locus YGL248W, strain PDE1, stronger effect = lower value 1.01 | locus YGL253W, strain hxk2, stronger effect = lower value 0.995 | locus YGR135W, strain pre9, stronger effect = lower value 1.01 | locus YGR252W, strain gcn5, stronger effect = lower value 0.989 | locus YHR013C, strain ard1, stronger effect = lower value 0.968 | locus YHR027C, strain rpn1, stronger effect = lower value 1 | locus YHR030C, strain SLT2, stronger effect = lower value 1.01 and 0.983 | locus YHR079C, strain IRE1 (second series), stronger effect = lower value 1.02 | locus YHR079C, strain IRE1, stronger effect = lower value 1.04 | locus YHR094C, strain hxt1, stronger effect = lower value 1.03 | locus YHR129C, strain ARP1, stronger effect = lower value 1 | locus YHR142W, strain chs7, stronger effect = lower value 0.998 | locus YHR200W, strain rpn10, stronger effect = lower value 1.03 | locus YIL066C, strain RNR3, stronger effect = lower value 1.01 | locus YIL073C, strain SPO22, stronger effect = lower value 1.04 | locus YIL125W, strain kgd1, stronger effect = lower value 1.02 | locus YIR030C, strain dcg1, stronger effect = lower value 1.01 | locus YJL092W, strain hpr5, stronger effect = lower value 1.01 | locus YJL095W, strain BCK1 (second series), stronger effect = lower value 1.01 | locus YJL095W, strain BCK1, stronger effect = lower value 1.02 and 1.03 | locus YJL115W, strain asf1, stronger effect = lower value 1.02 | locus YJL129C, strain trk1, stronger effect = lower value 1.01 | locus YJL134W, strain LCB3, stronger effect = lower value 0.999 | locus YJL154C, strain vps35, stronger effect = lower value 1.01 | locus YJL164C, strain tpk1, stronger effect = lower value 0.981 | locus YJL166W, strain qcr8, stronger effect = lower value 1.02 | locus YJL168C, strain set2, stronger effect = lower value 1.02 | locus YJL187C, strain SWE1 (second series), stronger effect = lower value 1.02 | locus YJL187C, strain SWE1, stronger effect = lower value 1.01 | locus YJR043C, strain POL32, stronger effect = lower value 0.988 | locus YJR066W, strain TOR1, stronger effect = lower value 0.974 | [4] 1.01 | locus YKL009W, strain mrt4, stronger effect = lower value 1.02 | locus YKL068W, stronger effect = lower value 1.01 | locus YKL085W, strain MDH1 (second series), stronger effect = lower value 1 | locus YKL085W, strain MDH1, stronger effect = lower value 1 | locus YKL160W, strain elf1, stronger effect = lower value 1 | locus YKR001C, strain vps1, stronger effect = lower value 1.01 | locus YKR026C, strain gcn3, stronger effect = lower value 1.06 | locus YKR091W, strain srl3, stronger effect = lower value 0.999 | locus YLL001W, strain dnm1, stronger effect = lower value 1.01 | locus YLL026W, stronger effect = lower value 1 | locus YLL041C, strain sdh2, stronger effect = lower value 0.987 | locus YLR027C, strain aat2, stronger effect = lower value 1.01 | locus YLR039C, strain RIC1, stronger effect = lower value 1 | locus YLR058C, strain SHM2, stronger effect = lower value 1.01 | locus YLR102C, strain apc9, stronger effect = lower value 1.02 | locus YLR113W, strain HOG1, stronger effect = lower value 1.02 | locus YLR221C, strain rsa3, stronger effect = lower value 1.01 | locus YLR258W, strain gsy2, stronger effect = lower value 1 | locus YLR262C, strain YPT6 (second series), stronger effect = lower value 1 | locus YLR262C, strain YPT6, stronger effect = lower value 1.04 | locus YLR268W, strain sec22, stronger effect = lower value 1.02 | locus YLR320W, strain mms22, stronger effect = lower value 0.992 | locus YLR330W, strain CHS5, stronger effect = lower value 1 | locus YLR342W, strain FKS1 (second series), stronger effect = lower value 0.982 | locus YLR342W, strain FKS1, stronger effect = lower value 1.02 | locus YLR357W, strain rsc2, stronger effect = lower value 0.998 | locus YLR370C, strain arc18, stronger effect = lower value 1.01 | locus YLR371W, strain rom2, stronger effect = lower value 1.01 | locus YLR384C, strain iki3, stronger effect = lower value 1 | locus YLR418C, strain cdc73, stronger effect = lower value 1.01 | locus YML016C, strain PPZ1, stronger effect = lower value 1.01 | locus YML032C, strain rad52, stronger effect = lower value 1.01 | locus YML120C, strain ndi1, stronger effect = lower value 1.02 | locus YML124C, strain tub3, stronger effect = lower value 1.02 | locus YMR058W, strain fet3, stronger effect = lower value 1.02 | locus YMR078C, strain ctf18, stronger effect = lower value 1.02 | locus YMR125W, strain sto1, stronger effect = lower value 0.998 | locus YMR129W, stronger effect = lower value 1.01 | locus YMR205C, strain PFK2, stronger effect = lower value 0.998 | locus YMR223W, strain ubp8, stronger effect = lower value 1.01 | locus YMR231W, strain pep5, stronger effect = lower value 1 | [5] 0.997 | locus YMR307W, strain GAS1, stronger effect = lower value 1.02 and 1.01 | locus YNL067W, strain RPL9B, stronger effect = lower value 1.02 | locus YNL071W, strain lat1, stronger effect = lower value 1.02 | [6] 1.03 | [7] 1.01 | locus YNL183C, strain NPR1, stronger effect = lower value 0.977 | [8] 1.01 | locus YNL209W, strain ssb2, stronger effect = lower value 0.998 | [9] 0.994 | locus YNL233W, strain BNI4, stronger effect = lower value 1.01 | locus YNL248C, strain rpa49, stronger effect = lower value 1.04 | locus YNL250W, strain rad50, stronger effect = lower value 1.01 | locus YNL271C, strain bni1, stronger effect = lower value 1.02 | locus YNL298W, strain CLA4, stronger effect = lower value 1.01 | locus YNL307C, strain MCK1, stronger effect = lower value 1.03 | locus YNL322C, strain KRE1 (second series), stronger effect = lower value 0.993 | locus YNL322C, strain KRE1, stronger effect = lower value 1.01 | locus YNR049C, strain mso1, stronger effect = lower value 1.02 | locus YNR052C, strain pop2, stronger effect = lower value 1.02 | locus YOL006C, strain TOP1, stronger effect = lower value 1.05 | locus YOL012C, strain htz1 0.934 | locus YOL147C, strain pex11, stronger effect = lower value 1.01 | locus YOR001W, strain rrp6, stronger effect = lower value 1.05 | locus YOR061W, strain CKA2, stronger effect = lower value 1.01 | locus YOR069W, strain VPS5, stronger effect = lower value 1 | locus YOR070C, strain gyp1, stronger effect = lower value 0.996 | locus YOR080W, strain dia2, stronger effect = lower value 1.02 | [10] 1.04 | locus YOR083W, strain WHI5, stronger effect = lower value 1.05 | locus YOR106W, strain vam3, stronger effect = lower value 1.03 | locus YOR136W, strain idh2, stronger effect = lower value 1.02 | locus YOR144C, strain elg1, stronger effect = lower value 1.01 | locus YOR184W, strain ser1, stronger effect = lower value 1.01 | locus YOR231W, strain MKK1, stronger effect = lower value 1.03 | locus YOR265W, strain rbl2, stronger effect = lower value 1.01 | locus YOR270C, strain vph1, stronger effect = lower value 1.08 | locus YOR290C, strain snf2, stronger effect = lower value 0.993 | locus YOR316C, strain cot1, stronger effect = lower value 1.01 | locus YPL051W, strain arl3, stronger effect = lower value 1.01 | locus YPL078C, strain atp4, stronger effect = lower value 1.03 | locus YPL106C, strain sse1, stronger effect = lower value 1.01 | locus YPL240C, strain hsp82, stronger effect = lower value 1 | [11] 1 | locus YPL256C, strain CLN2, stronger effect = lower value 1 | locus YPR119W, strain clb2, stronger effect = lower value 1.02 | locus YPR141C, strain kar3, stronger effect = lower value 1.03 | locus YPR163C, strain tif3, stronger effect = lower value 1.03 | locus YPR167C, strain met16, stronger effect = lower value 1.02 | strain wtn01, stronger effect = lower value 1
